# Compound activity (PubChem)
# Vaccinia Venus: vaccinia inhibition (Venus reporter); Vaccinia virus Venus reporter expression, fluorescence; Potency, µM (top dose mostly 36.5 µM), inactives show at the highest dose activity change, negative = inhibition, most hits filed as inhibitors; 330,000 compounds, 0.46% hits; calls by dose curve; tested in A549 cells; also: nearly all actives have a fitted effect of over 30% in size
# Giardia FBPA inh: Giardia lamblia aldolase inhibition. A8B2U2. Potency, µM (highest dose often 59.6 µM), for the others: at the highest dose activity, negative = inhibition, hits mostly inhibitors. 290,000 compounds, 0.71% hits. AID 2451. purified Giardia FBPA; active = well fitted inhibition curve with a large enough effect; inconclusive = small, poorly fitted or top-dose-only effect, or effect the other way; also: nearly all actives have a fitted effect of over 55% in size
# Target sequence (A8B2U2 whole entry, looked up): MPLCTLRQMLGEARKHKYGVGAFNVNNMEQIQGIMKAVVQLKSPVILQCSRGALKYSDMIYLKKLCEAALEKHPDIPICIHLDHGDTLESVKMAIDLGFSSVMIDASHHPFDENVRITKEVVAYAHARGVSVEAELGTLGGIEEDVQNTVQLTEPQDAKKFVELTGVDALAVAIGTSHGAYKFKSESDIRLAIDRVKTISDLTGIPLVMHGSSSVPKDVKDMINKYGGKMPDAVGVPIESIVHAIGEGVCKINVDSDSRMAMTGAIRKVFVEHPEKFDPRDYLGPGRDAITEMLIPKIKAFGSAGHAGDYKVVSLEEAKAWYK
#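 40 nM FBPA preincubated 10 min at RT with compound (up to 57.5 uM final), then substrate plus GAPDH/TPI/NAD/arsenate coupling and diaphorase/resazurin added. Fluorescence read after 20 min at RT, 525/598 nm.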
# VACV mCherry inh: vaccinia inhibition (mCherry reporter); Vaccinia virus mCherry reporter infection, fluorescence; Potency, µM (titrated, usually from 36.5 µM), for inactives: at the highest dose activity change, negative = inhibition, hits mostly inhibitors; AID 720579; 310,000 compounds, 0.63% hits; calls by dose curve; tested in A549 cells; also: nearly all actives have a fitted effect of over 35% in size
# FMDV antiviral: foot and mouth disease virus antiviral activity; Potency, µM (top dose mostly 57.9 µM), for the others: at the top dose activity change, negative = inhibition, most hits filed as inhibitors; 410,000 compounds, 1.2% hits; FMDV antiviral cell-based qHTS; calls by dose curve; tested in HEK293T cells; also: read-out not given here; nearly all actives have a fitted effect of over 45% in size
# Numbers without * were called inactive; i = inactive; u = inconclusive; x = no result shown; [ ] = dose if it differs, or a comment. This is a sample that favours compounds with a hit; in the whole collection about 2.2% have one here. % is scaled to controls: 0 for no effect and ±100 for the full control effect; potency is read from the fitted curve at half-maximal effect.
SMILES,Vaccinia Venus,Giardia FBPA inh,VACV mCherry inh,FMDV antiviral
COC(=O)c1cscc1S(=O)(=O)Cc1ccccc1,x,-12%,x,1%
Cc1nn(C)cc1C(C)NC(=O)c1cc(COc2cccc3cnccc23)on1 (stereo not drawn),-20%,x,-20%,20µM*
c1ccc2c(c1)[nH]c1c(N3CCCC3)ncnc12,u,-2%,x,13µM*
O=C(CCCn1c(=O)[nH]c2ccsc2c1=O)N1CCN(c2ccc(Cl)cc2)CC1,-15%,x,-18%,28µM*
CCN(CC)S(=O)(=O)c1ccc(C)c(NC(=S)N2CCN(Cc3ccc4c(c3)OCO4)CC2)c1,-15%,-4%,-26%,20µM*
CCOC(=O)N(C)c1c(CC)nc2c(OCc3ccc(C(F)(F)F)cc3)cccn12,-19%,x,18%,u
CCN(CCO)c1ccc(NC(=S)Nc2cccc(S(=O)(=O)N(C)C)c2)cc1,-8%,7.9µM*,-9%,-17%
COc1ccc(-c2nc3c(c4c2C[C@H](c2ccccc2)OC4)CN(C(=O)NCCc2c[nH]c4ccccc24)CC3)c(C)c1,x,1%[12.9 µM],x,x
O=C1c2ccccc2C(=O)c2c1cccc2N(CCO)CCO,-9%,-25%,-24%,-9%
COc1cccc(/C=N\NC(=O)c2ccc(Cn3cc(Br)c([N+](=O)[O-])n3)o2)c1O,u,8%,1.3µM*,10%
CCNc1nc2c(c(=O)[nH]c(=O)n2C)n1CC(C)C,0%,3%,i,-5%
CCOc1ccc(N=Nc2cc(C(C)C)ccc2O)cc1,-8%,2%,-14%,2%
Cc1ccccc1NC(=O)CSc1n[nH]c(-c2ccccn2)n1,-22%,u,6.3µM*,-8%
CC(C)CCOc1ccc(CC(=O)NO)cc1,-16%,x,4%,x
CC(C)Oc1ccc(C(=O)Nc2nc3ccccc3[nH]2)cc1,-5%,5%,52%,7.9µM*
COc1cc2c(NC3CCN(C)CC3)nc(N3CCCN(C)CC3)nc2cc1OCCCCCCN(C)C,7.1µM*,x,5µM*,x
O=C(NCc1cccnc1)c1ccc(COc2ccc3c(c2)CCC3)o1,-25%,-7%,i,18µM*
COc1ccc(/C=C/c2ccnc3ccccc23)c(OC)c1,2%,x,-29%,x
CCc1[nH]nc2c1C(C(C)C)C(C#N)=C(N)O2 (stereo not drawn),x,-9%,x,32µM*
Cc1ccccc1C(=O)N1CCN(c2ncnc3c2cnn3-c2ccccc2)CC1,x,0%,x,20µM*
Cc1c(Cl)c([N+](=O)[O-])nn1Cc1ccc(C(=O)N/N=C\c2ccccn2)o1,u,-1%,-25%,-18%
CN(C)c1oc(-c2ccc(COc3ccccc3)o2)nc1C#N,-8%,x,-8%,-4%
COc1ccc(C(=O)Nc2nc(C)c(C)s2)cc1OC,-3%,0%,x,11%
Cc1cnc2ccccc2c1/C=C/c1ccc(N)cc1,-21%,x,-28%,x
COc1ccc(-c2nc(NC(=O)c3ccc(OCC(=O)Nc4ccc(F)cc4)c(OC)c3)sc2C)cc1,u,1%,u,18µM*
SMILES,Vaccinia Venus,Giardia FBPA inh,VACV mCherry inh,FMDV antiviral
Cc1ccnc2c(Cl)ccc(Cl)c12,-9%,x,-11%,x
CCc1cc(-c2oncc2-c2ccc(OC)cc2)c(O)cc1OC,x,-23%,x,x
O=C(c1ccc(Cl)cc1)N(Cc1ccco1)Cc1ccco1,-1%,x,5%,12%
Cc1nn(C)cc1C(C)NC(=O)c1cc(COc2c(F)cccc2F)on1 (stereo not drawn),x,15%,x,1%
Cc1ccc(NC(=S)N2CCN(Cc3ccc4c(c3)OCO4)CC2)c(C)c1,-14%,x,-7%,-26%
O=C1N[C@@H](Cc2ccccc2)COC(=O)[C@@H](Cc2ccc(F)cc2)CC/C=C/C[C@H]1CC(=O)N(CCO)Cc1ccccc1,11µM*,x,u,u
Cn1nc(C(C)(C)C)cc1C(=O)NCc1cc(F)cc2c1OCOC2,x,-1%,x,13µM*
